Bioassay records as filed in PubChem.
ClpP mod: qHTS Assay for Activators of ClpP; ATP-dependent Clp protease proteolytic subunit (Bacillus subtilis (strain 168)), P80244; purified B. subtilis ClpP, FRET peptide cleavage, 20 min; Potency, µM (series often up to 57.5 µM); hit rate 1.9% among 340,000; active = well fitted falling curve with a large enough effect; inconclusive = small, poorly fitted or top-dose-only effect; inactive = no such curve, though single readings can be large or run the other way; note: the source files actives as falling curves though it sought activators and does not explain the sign; nearly all actives have a fitted effect of over 65% in size
Target sequence (P80244 whole entry, looked up): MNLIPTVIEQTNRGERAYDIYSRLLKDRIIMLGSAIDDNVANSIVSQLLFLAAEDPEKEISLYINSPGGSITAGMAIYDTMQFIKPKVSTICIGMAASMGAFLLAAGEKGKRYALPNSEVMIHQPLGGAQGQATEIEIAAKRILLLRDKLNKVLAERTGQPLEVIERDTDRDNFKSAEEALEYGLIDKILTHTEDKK
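Buffer: 100 mM Tris/HCl pH8, 100 mM KCl, 0.05% low protease BSA, 2.5% glycerol, 0.01% Tween-20. ClpP 10 microg/mL final; 20 min RT; delta FRET normalized to ADEP and DMSO controls.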
RXFP1 antag: qHTS Assay for Antagonists of the Relaxin Receptor RXFP1; Relaxin receptor 1 (Homo sapiens), Q9HBX9; HEK293-RXFP1, relaxin-stimulated cAMP HTRF, 30 min; stronger effect = lower value; activity change, negative = inhibition, % at 57.5 µM; hit rate 0.59% among 350,000;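 active = activity change of -60% or lower, but not beyond a set lower limit; inconclusive = change between -60% and -40%, or beyond the set limit; inactive = change above -40%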
gsp antagonist: qHTS for Antagonists of gsp, the Etiologic Mutation Responsible for Fibrous Dysplasia/McCune-Albright Syndrome: qHTS. gsp-mutant cells, cAMP HTRF, 30 min. Potency, µM (doses to about 76.9 µM), usual class: inhibitors. hit rate 0.4% among 340,000. AID 624288, 2012; calls by dose curve; cell line not stated here;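 note: intracellular cAMP measured with PDE inhibitor Ro 20-1724 present during compound exposure; nearly all actives have a fitted effect of over 65% in size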
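Measurement of cellular cAMP by homogeneous time-resolved fluorescence following a 30 min compound exposure at 37C. The PDE inhibitor […] was present throughout; the assay buffer was DPBS with 0.05% BSA and 0.005% Tween 20.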
RXFP1 agonist: qHTS Assay for Agonists of the Relaxin Receptor RXFP1; Relaxin receptor 1 (Homo sapiens), Q9HBX9; HEK293T-RXFP1 cAMP TR-FRET, 30 min; response scale: percent of porcine relaxin response, buffer zero; Potency, µM (highest dose often 57.5 µM), usual class: activators; hit rate 0.3% among 370,000; AID 2676, 2010; note: nearly all actives have a fitted effect of over 60% in size
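HEK293T cells stably expressing RXFP1 were pretreated with the PDE4 inhibitor Ro 20174, exposed to compounds for 30 min at 37C, lysed, and cAMP was read by TR-FRET. Data normalized to buffer (basal) and 29 nM porcine relaxin (100%).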
gsp ag: qHTS for Agonist of gsp, the Etiologic Mutation Responsible for Fibrous Dysplasia/McCune-Albright Syndrome: qHTS; gsp mutant cells, cAMP HTRF, 30 min; Potency, µM (highest dose often 76.9 µM), actives largely listed as activators; hit rate 0.13% among 340,000; AID 624287, 2012; active = well fitted activation curve with a large enough effect; inconclusive = small, poorly fitted or top-dose-only effect, or another doubt; inactive = no such curve, though single readings can be large or run the other way; cell line not stated here;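 note: phosphodiesterase inhibitor Ro 20-1724 added with compounds to block cAMP breakdown; nearly all actives have a fitted effect of over 60% in size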
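Cells stably selected in G418 were plated at 2000/well, grown 16-24 hr, then given compounds in DMSO with the PDE inhibitor […] (300 uM solution added) for 30 min at 37C; cAMP was read by HTRF.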
Akt phos inh: HTS Assay for Inhibitors of Akt Phophorylation: Primary Screen; Neuro2A IGF-stimulated pAkt S473 HTRF, 20 min; stronger effect = lower value; AID 651550, 2012; hit rate 0.32% among 360,000; activity change, % for hits at 50 µM; in the data active = activity change below about -80%; inconclusive = mostly about -51% to -80%
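Single-point screen (50 µM final compound) in Neuro2A cells stimulated 20 min with 6 nM IGF at 37 deg C. After lysis, Ser473-phosphorylated Akt read by HTRF (ex 330 nm, em 615/665 nm) as the 665/615 ratio.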
ClpP inh valid: qHTS Assay for Activators of ClpP: Hit Validation of Inhibitors; Potency, µM (titrated, usually from 57.5 µM), actives largely listed as inhibitors; purified B. subtilis ClpP, FRET-FV substrate cleavage, 20 min; hit rate 40% among 470; shares compounds with ClpP mod; note: nearly all actives have a fitted effect of over 70% in size
Hits are given with their value; i = inactive; ? = inconclusive; nt = no result shown; [ ] = dose if it differs, or a comment. A selection: hits, their analogues and other compounds. The true share with any hit is near 2.7%. Unless noted, calls come from the whole dose curve; as a rule, active = well fitted curve in the direction sought with a large enough effect; inconclusive = small, poorly fitted or top-dose-only effect, or another doubt; inactive = no such curve, though single readings can be large; an effect the other way counts as inactive or inconclusive.

SMILES | ClpP mod | RXFP1 antag | gsp antagonist | RXFP1 agonist | gsp ag | Akt phos inh | ClpP inh valid
CC1CCN(S(=O)(=O)c2ccc3c(c2)CCN3C(=O)Nc2cccc(Br)c2)CC1 | i | i | nt | i | nt | nt | ?
CC(C)(C)Nc1nc(Cl)nc(Nc2ccccc2)n1 | i | i | i | i | i[15.4 µM] | i | nt
CCc1ccc(CNC(=O)c2cnc3sc(N4CCOCC4)nn3c2=O)cc1 | 3.16µM | i | nt | i | nt | nt | i
CCCCn1c(N)c(N(CC(C)C)C(=O)C2CCCN(C(=O)c3ccc(Cl)cc3)C2)c(=O)[nH]c1=O (configuration not stated) | nt | i | i | i | i[15.4 µM] | i | nt
Cc1nn(C)cc1C(N)=O | i | i | i | i | i | i | nt
CCOc1ccc(-c2ccc(CO)o2)cc1N | i | i | nt | i | nt | nt | nt
O=C(CN1CCN(Cc2ccccc2)CC1)NCCc1ccccc1 | 6.31µM | i | i | i | i[15.4 µM] | i | i
COc1ccc(-c2nnc(-c3ccc(OCC(C)C)cc3)o2)cc1 | 7.94µM | i | i | i | i | i | 19.3µM
Cc1ccnc2ccc(F)cc12 | i | nt | nt | nt | nt | nt | nt
CC1(C)Cc2c(sc3ncn(N)c(=N)c23)CO1 | i | nt | i | i | i | i | nt
COc1ccc(CN2CCC(n3nccc3NC(=O)C3CC3)CC2)cc1O | i | i | i | i | i | i | nt
O=C(CNC(=O)c1cccc(F)c1)NC1CC1 | 3.55µM | i | i | nt | i | i | i
COc1cc(OC)c(CNC2CCCCCC2)cc1Br | 2.82µM | i | i | i | i[15.4 µM] | i | i
CCOc1ccc(NC(=O)c2cc3cc4ccc(OC)cc4nc3o2)cc1 | i | i | i | i | i | i | 27.3µM
COc1ccc(CNC(=O)CN2C(=O)CCCc3ccccc32)cc1 | i | i | nt | i | nt | nt | nt
CN(N=O)c1ccc(/C=C/c2ccccc2)cc1 | i | nt | nt | nt | nt | nt | nt
O=C(NCc1cccc(F)c1)c1ccc(NC(=O)c2nsc3ccccc23)cc1 | i | i | nt | i | nt | nt | ?
O=C(NCc1ccccc1)C(c1ccc(-c2ccccc2)cc1)n1c(=O)c(-c2cc3ccccc3[nH]2)nc2ccccc21 (configuration not stated) | i | nt | nt | nt | nt | i | i
O=c1oc2cc(OCc3ccc(F)cc3F)ccc2cc1-c1ccccn1 | 3.16µM | i | i | i | ? | i | 9.68µM
N#Cc1c(N)nc2c(c1-c1cccs1)CCCC2 | i | i | i | i | i | i | nt
Cc1c(C(=O)N2CCN(c3ncccn3)CC2)oc2c(Cl)cccc12 | 3.16µM | i | i | i | i[15.4 µM] | i | i
COc1ccc(S(=O)(=O)N2CCC(CN3C(=O)c4cccc5cccc(c45)C3=O)CC2)cc1 | 10µM | i | i | i | i | i | 24.3µM
O=C1CN(C(=O)COC(=O)c2ccco2)c2ccccc2N1 | i | i | i | i | i | i | nt
COc1ccccc1N(CC(=O)Nc1ccc2c(c1)OCCO2)S(=O)(=O)c1ccc(C)cc1 | 5.01µM | i | i | i | i[15.4 µM] | i | i
COc1ccc(-c2cc(C(F)(F)F)nc(-n3cc(Cl)cn3)n2)cc1 | 3.98µM | i | i | i | i | i | 21.7µM
SMILES | ClpP mod | RXFP1 antag | gsp antagonist | RXFP1 agonist | gsp ag | Akt phos inh | ClpP inh valid
CN(C)CCNC(=O)c1cccc2nc3c(ccc4ccccc43)nc12 | i | i | i | nt | i | i | nt
COc1ccc2c(c1)CCC1C2=NN(/C(C)=C\C(C)=O)C1c1ccc(F)cc1 (configuration not stated) | i | i | i | i | i | i | nt
CCOc1ccccc1CNC(=O)CCc1c(C)nn(-c2ccc(N3CCCC3)nn2)c1C | i | i | nt | i | nt | nt | nt
CCn1c(C)cc(/C=C2/NC(=O)N(Cc3ccccc3F)C2=O)c1C | nt | i | i | i | ? | i | nt
CSc1ccc(CCNC(=O)c2cc(C)nc3c2c(C)nn3-c2ccccc2)cc1 | i | i | nt | i | nt | nt | 17.2µM
Cc1nc(C(=O)Nc2cc(Cl)ccc2Cl)nn1-c1cc(OC(C)C)c(Cl)cc1Cl | i | i | i | i | i | i | nt
COc1cccc(NC(=O)/C=C/c2ccc(S(=O)(=O)N3CCOCC3)cc2)c1 | i | i | ? | i | i | i | nt
O=C(O)/C=C/c1cn(-c2ccccc2)nc1-c1cc2ccccc2oc1=O | i | i | ? | i | ? | i | nt
Cc1ccc(-n2ncc3c(NC4CCCCC4)ncnc32)cc1C | i | i | nt | i | nt | nt | nt
Cc1cc(=O)n2nc(N(C)CC(=O)NCc3ccc(Cl)cc3)sc2n1 | i | nt | nt | i | nt | nt | nt
Cc1ccccc1NC(=O)c1cc2sccc2n1Cc1ccc(F)cc1 | i | nt | nt | i | nt | nt | ?
c1cncc(C2Nc3ccccc3-c3nc4ccccc4n32)c1 (configuration not stated) | 3.16µM | i | i | i | i | nt | 27.3µM
CCN(c1ccccc1)S(=O)(=O)c1ccc(NC(=O)c2cc(=O)c3ccc(C)c(C)c3o2)cc1 | i | i | nt | i | nt | nt | nt
Cc1cccc(N2CC(C(=O)Nc3nnc(SCC(=O)N4CCOCC4)s3)CC2=O)c1 (configuration not stated) | i | i | i | i | i | i | nt
Cc1cc2nc(-c3ccc(Cl)cc3)cc(C(F)(F)F)n2n1 | i | i | nt | i | nt | nt | nt
CCOc1ccccc1CNC(=O)c1cnc2sc(N3CCOCC3)nn2c1=O | 2.82µM | i | nt | i | nt | nt | i
CCCn1c(=O)c2c(C(F)(F)F)cc(-c3ccco3)nc2n(CCC)c1=O | 1.78µM | i | i | i | i | i | 6.85µM
O=C(Nc1ccc2ccccc2c1)C(c1ccccc1F)n1c(=O)c(-c2cc3ccccc3[nH]2)nc2ccccc21 (configuration not stated) | i | nt | nt | nt | nt | i | i
Clc1ccc(CSc2ncccn2)cc1 | i | i | i | i | i | i | nt
Nc1nc(-c2ccccc2)nc2nonc12 | i | i | nt | nt | i | i | nt
CNC(=O)c1ccc(-c2ccccc2)s1 | 3.55µM | i | i | i | i | i | 27.3µM
